From PubChem BioAssay (EPA / NIEHS)
Where “and” joins values, the source holds several entries; their conditions need not be identical. Equal values may be shown once. A structure can be active in one record and inactive in another. Calls of active or inactive are those of the source. How the source made its calls: active means hit-call score of the fitted dose curve at least 0.9, where 1 is the maximum; inactive means score below 0.9.

These molecules were tested against Transcription factor Sp1 (Homo sapiens) (UniProt P08047) (assay: ATG_Sp1_CIS: Attagene CIS-FACTORIAL HepG2 Assay for human Specificity Protein 1 (Sp1) (AID 2282961)). Conditions: HepG2 Sp1 cis-reporter transcription, actives raise or lower the signal.
Transcription factor Sp1 (Homo sapiens), sequence (P08047 whole entry, looked up): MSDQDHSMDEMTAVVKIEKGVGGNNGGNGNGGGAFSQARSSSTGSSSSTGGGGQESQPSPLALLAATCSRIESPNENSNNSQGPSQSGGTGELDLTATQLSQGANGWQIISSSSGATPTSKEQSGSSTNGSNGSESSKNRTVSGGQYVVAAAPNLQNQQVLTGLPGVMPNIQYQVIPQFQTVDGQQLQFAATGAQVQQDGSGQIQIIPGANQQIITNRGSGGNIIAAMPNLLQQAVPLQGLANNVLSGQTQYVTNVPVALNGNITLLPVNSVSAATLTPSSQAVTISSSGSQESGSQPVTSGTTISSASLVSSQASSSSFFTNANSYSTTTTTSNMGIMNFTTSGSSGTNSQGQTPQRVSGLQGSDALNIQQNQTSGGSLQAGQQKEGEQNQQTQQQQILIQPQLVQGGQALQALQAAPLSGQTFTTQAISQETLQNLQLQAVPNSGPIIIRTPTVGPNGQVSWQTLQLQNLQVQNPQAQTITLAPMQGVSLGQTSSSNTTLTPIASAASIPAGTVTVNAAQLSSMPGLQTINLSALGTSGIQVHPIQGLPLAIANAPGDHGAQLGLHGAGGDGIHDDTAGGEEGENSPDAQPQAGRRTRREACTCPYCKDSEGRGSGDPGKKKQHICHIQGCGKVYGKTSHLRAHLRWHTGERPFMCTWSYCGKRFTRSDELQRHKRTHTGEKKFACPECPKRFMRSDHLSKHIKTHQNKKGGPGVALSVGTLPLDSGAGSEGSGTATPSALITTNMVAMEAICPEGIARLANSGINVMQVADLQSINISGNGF
Description: ATG_CIS is a cell-based, multiplexed-readout assay that uses HepG2, a human liver cell line, with measurements taken at 24 hours after chemical dosing in a 24-well plate.ATG_Sp1_CIS is one of 52 assay component(s) measured or calculated from the ATG_CIS assay. It is designed to make measurements of mRNA induction, a form of inducible reporter, as detected with fluorescence intensity signals by Reverse transcription polymerase chain reaction (RT-PCR) and Capillary electrophoresis technology.Data from the assay component ATG_Sp1_CIS was analyzed into 1 assay endpoint. This assay endpoint, ATG_Sp1_CIS, was analyzed with bidirectional fitting relative to DMSO as the negative control and baseline of activity. Using a type of inducible reporter, measures of mRNA for gain or loss-of-signal activity can be used to understand the reporter gene at the transcription factor-level as they relate to the gene SP1. Furthermore, this assay endpoint can be referred to as a primary readout, because this assay has produced multiple assay endpoints where this one serves a reporter gene function. To generalize the intended target to other relatable targets, this assay endpoint is annotated to the dna binding intended target family, where the subfamily is zinc finger.
Human liver HepG2 cells are transiently transfected with multiple reporter transcription units (MRTUs) in 6-well plates using FuGene 6 reagent (Roche; 3 ml FuGene/1 mg DNA). The MRTU constructs are regulated by a cis-regulating element (promoter). […] A major difference between the CIS and TRANS system is that in CIS activities of endogenous TFs are measured, whereas the TRANS assay evaluates changes in activities of exogenous, chimeric NR-Gal4 proteins. […] At the end of 24 hour incubation, total RNA was isolated using TriZol reagent (Invitrogen). The isolated RNA is then reverse-transcribed using oligo(dT) primer and Mo-MLV reverse transcriptase (Invitrogen) with DNAse I (Ambion) treatment for 30 min. The one-tenth of the produced cDNA was amplified by PCR using Taq DNA polymerase (Invitrogen) and two reporter sequence-specific primers. The PCR products were fluorescently labeled by primer extension with 6-arboxyfluorescein (6-FAM) 5'-labeled reporter sequence-specific primer (2 min at 95 C, 20 s at 68 C and 10 min at 72 C) and these products were digested with 5U of HpaI (New England Biolabs) for 2h at 37 C. The fragments were purified using Qiaquick PCR columns (Qiagen), analyzed on an ABI 3130xL genetic analyzer (Applied Biosystems) with peak positions identified by using a set of X-rhodamine (ROX)-labeled MapMarker1000 molecular weight standards (BioVentures). The raw capillary electrophoresis data was processed using Attagraph software (Attagene).

Row | SMILES | outcome | AC50
1 | O=S1OCC2C(CO1)C1(Cl)C(Cl)=C(Cl)C2(Cl)C1(Cl)Cl (stereo not given) | inactive | 
2 | O=C(O)COc1ccc(Cl)cc1Cl | inactive | 
3 | CCN(CC)C(=O)SCc1ccc(Cl)cc1 | inactive | 
4 | ClC1C(Cl)C(Cl)C(Cl)C(Cl)C1Cl (stereo not given) | inactive | 100 µM (active) and 70.3 µM (active)
5 | Clc1ccccc1-c1nnc(-c2ccccc2Cl)nn1 | inactive | 
6 | COC(=O)c1ccccc1S(=O)(=O)NC(=O)Nc1nc(C)nc(OC)n1 | inactive | 
7 | CCOC1Oc2ccc(OS(C)(=O)=O)cc2C1(C)C (stereo not given) | inactive | 
8 | CN1CSC(=S)N(C)C1 |  | 50 µM (active)
9 | Oc1ccc(Cl)cc1Cc1ccccc1 | inactive | 13.4 µM (active)
10 | C#CCN1C(=O)COc2cc(F)c(N3C(=O)C4=C(CCCC4)C3=O)cc21 | inactive | 
11 | CC(C)(C)C(O)/C(=C\c1ccc(Cl)cc1Cl)n1cncn1 (stereo not given) | inactive | 
12 | [2H]C1([2H])[n+]2ccccc2-c2cccc[n+]2C1([2H])[2H] | inactive | 
13 | CCc1ccc(C(=O)NN(C(=O)c2cc(C)cc(C)c2)C(C)(C)C)cc1 | inactive | 
14 | CNC(=O)/C=C(\C)OP(=O)(OC)OC | inactive | 
15 | CCC(C)(C)C(=O)OC1=C(c2ccc(Cl)cc2Cl)C(=O)OC12CCCCC2 | inactive | 
16 | CNC(=O)CSP(=S)(OC)OC | inactive | 
17 | CNC(=O)Oc1ccccc1OC(C)C | inactive | 
18 | CC1(c2ccc(Oc3ccccc3)cc2)OC(=O)N(Nc2ccccc2)C1=O (stereo not given) | inactive | 
19 | N#CN | inactive | 

Row | SMILES | outcome | AC50
20 | CC[C@H](C)[C@H]1O[C@]2(C=C[C@@H]1C)C[C@@H]1C[C@@H](C/C=C(\C)[C@@H](O[C@H]3C[C@H](OC)[C@@H](O[C@H]4C[C@H](OC)[C@@H](O)[C@H](C)O4)[C@H](C)O3)[C@@H](C)/C=C/C=C3\CO[C@@H]4[C@H](O)C(C)=C[C@@H](C(=O)O1)[C@]34O)O2 (tested in a mixture with another compound) | inactive | 
21 | CC(C)N(C(=O)COc1nnc(C(F)(F)F)s1)c1ccc(F)cc1 | inactive | 
22 | CC1(C)C(C=C(Cl)Cl)C1C(=O)OC(C#N)c1ccc(F)c(Oc2ccccc2)c1 (stereo not given) | inactive | 
23 | CCOCN(C(=O)CCl)c1c(C)cccc1CC | inactive | 
24 | O=C1c2ccccc2C(=O)N1SC(Cl)(Cl)Cl | inactive | 
25 | COC(=O)c1ccccc1S(=O)(=O)NC(=O)N(C)c1nc(C)nc(OC)n1 | inactive | 
26 | CCC(C)(NC(=O)c1cc(Cl)c(C)c(Cl)c1)C(=O)CCl (stereo not given) | inactive | 
27 | COP(=O)(OC)OC=C(Cl)Cl | inactive | 
28 | O=C(O)CCCOc1ccc(Cl)cc1Cl | inactive | 
29 | COC(=O)c1ccccc1CS(=O)(=O)NC(=O)Nc1nc(OC)cc(OC)n1 | inactive | 
30 | CCOc1nc(NC)nc(NC(=O)NS(=O)(=O)c2ccccc2C(=O)OC)n1 | inactive | 
31 | COP(=S)(OC)Oc1ccc([N+](=O)[O-])cc1 | inactive | 
32 | O=S(=O)(O)C(F)(F)C(F)(F)C(F)(F)C(F)(F)C(F)(F)C(F)(F)C(F)(F)C(F)(F)F | inactive | 26.5 µM (active) and 53.3 µM (active)
33 | O=[N+]([O-])/N=C1\NCCN1Cc1ccc(Cl)nc1 | inactive | 
34 | Cc1cc(C)nc(NC(=O)NS(=O)(=O)c2ccccc2C(=O)OC2COC2)n1 | inactive | 
35 | O=C(NC(=O)c1c(F)cccc1F)Nc1ccc(OC(F)(F)C(F)OC(F)(F)F)c(Cl)c1 (stereo not given) | inactive | 
36 | O=C(O)C(F)(F)C(F)(F)C(F)(F)C(F)(F)C(F)(F)C(F)(F)C(F)(F)F | inactive | 
37 | OCCOc1ccccc1 | inactive | 
